# Shown are actives, neighbours in structure and some others; about 2.8% of the full set was active somewhere.
# GLP-1R agonist: GLP-1 receptor (human) agonism | Potency, µM (doses to about 45.6 µM), without a hit: top-dose activation, usual class: activators | HEK293 GLP-1R CRE-luciferase, luminescence, 4-6 h; cells express a hypersensitive GLP-1R form | 380,000 tested, 0.007% active | P43220; also: % of control where 0% means no effect
# Target sequence (P43220 whole entry, looked up): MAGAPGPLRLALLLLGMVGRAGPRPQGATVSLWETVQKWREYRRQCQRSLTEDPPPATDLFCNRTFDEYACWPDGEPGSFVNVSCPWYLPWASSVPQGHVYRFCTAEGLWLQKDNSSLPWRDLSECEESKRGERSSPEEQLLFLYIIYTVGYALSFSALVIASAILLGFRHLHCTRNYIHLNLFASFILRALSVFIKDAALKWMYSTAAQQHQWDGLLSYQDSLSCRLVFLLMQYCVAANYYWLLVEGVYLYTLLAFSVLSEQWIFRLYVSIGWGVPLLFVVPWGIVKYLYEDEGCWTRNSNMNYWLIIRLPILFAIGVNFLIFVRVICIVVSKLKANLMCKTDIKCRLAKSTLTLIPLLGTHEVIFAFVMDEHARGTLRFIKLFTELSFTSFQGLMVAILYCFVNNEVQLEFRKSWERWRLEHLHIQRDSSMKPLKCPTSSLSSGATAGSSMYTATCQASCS
# GLP1R cytotox: cytotoxicity in counter-screen for GLP-1R inverse agonists | Potency, µM (top dose mostly 38.3 µM), inactives show top-dose activity change, negative = inhibition, hits mostly inhibitors | 410,000 tested, 0.13% active | HEK293 cAMP-luciferase reporter cells, luminescence, 24 h;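 also: loss of luciferase light is scored as toxicity; % is scaled to controls: 0 for no effect and ±100 for the full control effect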
#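 Luminescence readout: signal drop marks cytotoxicity. Plated cells grew 12 h at 37 °C, 5% CO2, received 23 nL compound for 24 h, then got luciferase reagent, read after 12 min at RT.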
# BRCA1 expr up: activators of BRCA1 expression; 380,000 tested, 1.1% active; MCF7-BRCA1-FFLuc reporter, luminescence, 48 h; response scale: scaled: vehicle 0%, 10 µM genistein 100%; Potency, µM (top dose mostly 46.1 µM), inactives show at the highest dose activation, usual class: activators; AID 624202; also: nearly all actives have a fitted effect of over 80% in size
#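 Activators of BRCA1 expression were detected as increased firefly luciferase luminescence in engineered MCF7 cells after 48 h compound incubation. Signals were scaled to genistein 10 microM as full activation.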
# GLP-1R inv ag: acts as inverse agonist at human GLP-1 receptor; HEK293 GLP-1R CRE-luciferase, luminescence, 24 h; GLP-1R form is constitutively active; 410,000 tested, 1.6% active; AID 624417; Potency, µM (top dose mostly 38.3 µM), for inactives: top-dose activity change, negative = inhibition, hits mostly inhibitors; P43220; also: % is scaled to controls: 0 for no effect and ±100 for the full control effect; nearly all actives have a fitted effect of over 55% in size
#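 GLP-1R inverse agonism mode: basal reporter luminescence in engineered HEK293 cells measured after one day of compound exposure at 37 deg C, with a 12 min room-temperature detection step.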
# Mito fusion act: blocks mitochondrial division or promotes mitochondrial fusion; S. cerevisiae fusion-defective mutant growth rescue, CellTiterGlo 48 h; Potency, µM (top dose mostly 46.1 µM), without a hit: at the top dose growth rescue (activation), most hits filed as activators; 320,000 tested, 0.23% active; also: % of control where 0% means no effect; nearly all actives have a fitted effect of over 45% in size
#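 Read-out: ATP-based luminescence (CellTiterGlo, 10 min ambient) reporting growth of fusion-defective ts yeast after 48 hours at 37C on glycerol/ethanol YPEG medium in the presence of compound.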
# An asterisk follows results filed as active; ? = inconclusive; · = not tested or not shown; [ ] = another dose, or the depositor's remark. Calls follow the shape of the dose curve; as a rule, active = well fitted curve in the direction sought with a large enough effect; inconclusive = small, poorly fitted or top-dose-only effect, or another doubt; inactive = no such curve, though single readings can be large; an effect the other way counts as inactive or inconclusive. Potency is read from the fitted curve at half-maximal effect.
SMILES,GLP-1R agonist,GLP1R cytotox,BRCA1 expr up,GLP-1R inv ag,Mito fusion act
CCc1ccc(NC(=O)N2CCCCCC2)cc1,-3.6%,-3.0%,7.08µM*,?,1.9%
O=C(NCCc1ccncc1)Nc1ccc(Cl)c(Cl)c1,-0.6%,4.7%,3.7%,?,2.0%
CC(=Nc1ccccc1)C1=C(O)C(Cc2ccc(O)cc2)NC1=O (configuration not stated),9.6%,-27.6%,?,?,·
CC1(C)CC2CC(C)(CN2C(=O)c2cc(-c3ccccc3)on2)C1 (configuration not stated),12.3%,-2.7%,-32.1%,2.82µM*,15.6%
CNC(=S)N1N=C(c2ccc(C)cc2)CC1c1cc(OC)ccc1OC (configuration not stated),13.8%,?,-45.4%,10µM*,?
COc1cc(NC(=S)NC(=O)c2ccccc2C)ccc1NC(=O)c1cccs1,-10.4%,-5.1%,1.8%,-23.1%,12.6%
Cc1cc2nc(N)sc2cc1[N+](=O)[O-],9.0%,-11.8%,12.6µM*,10.2%,2.0%
NC(=Nc1ccccc1)NC(=O)c1nc(Cl)c(N)nc1N,-3.1%,-13.8%,5.62µM*,0.6%,?
C=CCNC(=O)COc1c(C)ccc(C)c1C,14.8%,-0.7%,0.0%,-17.9%,0.5%
COc1ccccc1Oc1ccc2c(c1)C(=O)N(c1ccccc1)C2=O,-13.0%,-2.0%,-2.5%,1.1%,-2.2%
O=C(NCc1cccs1)c1nc2c(nnn2Cc2ccccc2Cl)c(=O)[nH]1,-10.6%,?,-77.8%,?,7.5%
CSCCC1NC(=O)N(C(C)C(=O)Nc2cc(Cl)cc(Cl)c2)C1=O (configuration not stated),3.3%,11.5%,-36.7%,11.2µM*,-1.8%
O=S(=O)(Nc1ccccc1N1CCCCC1)c1ccc(Cl)s1,-5.6%,-0.4%,-10.3%,10µM*,1.7%
Cc1cccc(NC(=O)N(Cc2cc3cc(C)ccc3[nH]c2=O)CC2COCCO2)c1 (configuration not stated),4.0%,-3.0%,-35.5%,-18.0%,3.7%
O=C(c1cccs1)N1CCC(c2ccccc2)C1 (configuration not stated),-2.4%,43.6%,3.55µM*,-1.9%,-0.7%
O=C(OCc1ccc(Cl)c(Cl)c1)c1ccc[nH]1,12.4%,-3.4%,12.6µM*,?,-2.0%
O=C(/C=C/Nc1ccccc1Br)c1ccccn1,-21.5%,-3.0%,-51.9%,2µM*,-2.9%
Cc1cc(C)cc(NC(=O)C2C3C=CC4(O3)C2C(=O)N(CCN2CCCCC2)C4C(=O)NC2CCCCC2)c1 (configuration not stated),1.3%,6.3%,15.3%,-17.5%,5.1%
CCOc1cc(CNCCSc2nnnn2C)cc(Br)c1OCc1ccccc1F,18.6%,-24.4%,-51.0%,?,-3.8%
CCCC(C(=O)NCc1ccco1)N(C(=O)CNS(=O)(=O)c1ccc(Cl)cc1)C1CCCC1 (configuration not stated),-20.1%,-7.8%,-40.0%,10µM*,0.6%
Brc1ccc2ncnc(NCc3ccccc3)c2c1,-23.3%,-11.1%,-28.7%,1.41µM*,10.9%
C1=C(CCNc2ncnc3c2[nH]c2ccccc23)CCCC1,-6.5%,-35.7%,-59.6%,4.47µM*,-11.9%
[O-]/C(=C(\C(=S)Nc1ccc(SC(F)F)cc1)[n+]1ccccc1)c1ccc(Cl)cc1Cl,5.0%,-18.4%,-47.7%,1.12µM*,-10.2%
CN(C)c1nc(NCc2ccccc2)nc(N/N=C/c2ccc(Br)cc2)n1,4.0%,3.8%,-3.9%,-3.6%,-8.8%
N/C(=N\OC(=O)CSc1ccccc1)c1ccc([N+](=O)[O-])cc1,0.5%,14.3%,11.2µM*,2.7%,-0.1%
SMILES,GLP-1R agonist,GLP1R cytotox,BRCA1 expr up,GLP-1R inv ag,Mito fusion act
Cc1ccc(C(=O)NCCc2ccccc2)cc1S(=O)(=O)N1CCOCC1,15.3%,?,11.2µM*,-3.7%,-2.9%
COc1ccc2c(c1)CCc1sc(NC(=O)c3ccco3)nc1-2,-2.2%,-5.1%,10µM*,-9.3%,11.8%
CCOc1ccc2c(c1)c(N=Nc1cccc(C(=O)O)c1)c(O)n2C,5.5%,?,10µM*,8.4%,15.9%
COC(=O)c1ccc2c(c1)C(C)(C)C(/C=C/c1ccccc1O)=[N+]2C,-23.0%,10µM*,-96.4%,?,-17.8%
Cc1ccccc1CNC(=O)Cc1cccs1,0.4%,1.4%,12.6µM*,14.2%,-1.4%
COc1ccc(N(CC(=O)Nc2cc(Cl)ccc2C)S(=O)(=O)c2c(C)n[nH]c2C)cc1,-3.7%,?,-40.7%,4.47µM*,2.0%
Cc1nn(C)c2c1c(-c1ccccc1)cc(=O)n2CC(=O)NC(C)C,·,9.1%,·,5.7%,·
CCCN(CC1CC1)C(=O)CCc1nnc(C(OC)c2ccccc2)o1 (configuration not stated),-3.5%,-3.3%,-3.7%,-16.7%,1.7%
Cc1ccc(C)c(N2CCN(C3CCCCC3NS(=O)(=O)c3ccccc3)CC2)c1 (configuration not stated),0.0%,1.7%,-36.2%,-34.3%,-7.0%
O=S(=O)(c1cccs1)N1CN(Cc2ccc(Cl)cc2)c2nc3ccccc3nc21,-4.8%,-8.3%,-27.2%,0.6%,3.2%
COc1ccc(CN(C)CC2CCCN(CCc3ccc(Cl)cc3)C2)cc1OC (configuration not stated),0.3%,-26.1%,-25.4%,?,-4.3%
Cc1cc(C(=O)N2CCN(c3ccccc3O)CC2)c(C)o1,-5.6%,-1.3%,27.4%,-7.6%,2.0%
Cc1sc(NC(=O)c2ccco2)c(C(c2ccccc2)N2CCC(C)CC2)c1C (configuration not stated),-0.2%,-11.8%,-14.8%,6.31µM*,-7.4%
O=C(NCCSc1ccc(Cl)cc1)c1ccc(CN2CCOCC2)cc1,11.6%,-0.9%[7.66 µM],-24.7%,-5.8%[7.66 µM],5.9%
O=c1c2ccccc2sn1-c1ccccc1,-8.1%,?,16.2%,10µM*,-20.3%
CCN(C(=O)CSc1nc(-c2ccc(C(C)C)cc2)no1)c1cccc(C)c1,·,-4.1%,·,?,·
CCOC(=O)c1cc2c(nc1NC(=S)Nc1ccccc1)CC(C)(C)OC2,2.5%,-3.6%,3.2%,0.0%,-3.0%
Cc1cc(C(=O)COC(=O)c2ccc3c(c2)OCO3)c(C)n1Cc1cccs1,-7.1%,1.9%,5.01µM*,?,3.5%
O=c1c2ccccc2sn1-c1ccccc1F,-4.6%,10µM*,14.0%,14.1µM*,·
Cc1ccc(S(=O)(=O)Cc2ccc(C(=O)NCCc3ccc(Cl)cc3)o2)cc1,-1.5%,-12.7%,-33.8%,10µM*,·
Oc1ccccc1C=NNC(=S)NC1CC2C=CC1C2 (configuration not stated),16.9%,?,-2.3%,?,·
O=C(COc1cccc(Cl)c1Cl)Nc1ccc2c(c1)CCC2,1.6%,-4.2%,-5.6%,14.3%,1.0%
COC(=O)C1CCN(c2cnccn2)CC1,-3.7%,-10.1%,-15.5%,-6.4%,0.1%
O=S(=O)(Nc1ccccc1N1CCCC1)c1ccccc1C(F)(F)F,-1.7%,2.6%,5.6%,?,·

# Assay outcomes as filed in PubChem.
